The whole screen tested about 69,000 compounds, of which about 8,600 (12%) showed an effect of 50% or more. This excerpt belongs to a sample that is enriched for strong results.
Test system: Plasmodium berghei
Assay: Screen against P. berghei liver stage (PbLuc), transformed with Luciferase, at 10uM
Assay type: functional, HepG2
Details: tested at 10 uM

| SMILES | INHIBITION [%] |
| --- | --- |
| CN(Cc1cnccn1)c1cncc(Br)c1 | 45.9 |
| CCN(CC)C(=O)[C@@H]1C[C@@H](n2cc(-c3cccc(OC)c3)nn2)CN1 | 53.3 |
| CC(C)(NS(C)(=O)=O)c1nc(-c2ccc(F)cc2Cl)no1 | -9.76 |
| CC(=O)N1CCCC1c1ccc(CN2CCOCC2)cn1 (configuration not stated) | 35.625 |
| CSCCC(NC(=O)c1ccc2ccccc2n1)C(=O)N(C)C (configuration not stated) | 60.8 |
| COCCNCC1(O)CCCN(Cc2ccc(F)c(F)c2)C1=O (configuration not stated) | 6.65 |
| CCOCC1CN(c2ccc(C)nn2)Cc2cnn(CC)c21 (configuration not stated) | 48.4 |
| Cc1nnsc1C(=O)N1C[C@@H]2CC[C@H]1CN(c1cnccn1)C2 | 4.35 |
| Cc1ccccc1-c1cncc(C2CCN(C)CC2)n1 | 38.1 |
| Cc1nc(C2CCCN(C(=O)c3cccc4c3OCCO4)C2)no1 (configuration not stated) | 15.3 |
| O=C(NCCc1nnc[nH]1)Nc1cccc(SC(F)F)c1 | 51.7 |
| Cc1ccnc(CC(C)N(C)c2cc(C3CCNCC3)nc(C)n2)c1 (configuration not stated) | 36.9 |
| Cc1cc(C)n(C2CCCN(C(=O)c3cc(C4CC4)on3)C2)n1 (configuration not stated) | 14.4 |
| CN(C)C(=O)c1cccc(C2CCN(c3ncccn3)CC2)n1 | -19.7 |
| O=C(C1CC1)N1CCN2C[C@@H](CO)[C@H](c3ccccc3)[C@H]2C1 | 49.5 |
| COc1ccc(CN2C[C@H]3CC[C@](O)(c4ccc(C)cn4)[C@H]3C2)c(F)c1 | 27.3 |
| NC(=O)CN1CC(O)c2ccccc2S1(=O)=O (configuration not stated) | 37.4 |
| COc1ccc(CN(C(=O)C2CCOCC2)c2ccncc2)cc1 | 1.7 |
| Cc1ccc(NC(=O)Cn2ncc(SCC(N)=O)c(Cl)c2=O)c(F)c1 | 64.5 |
| COc1cc2c(nn1)CCN(Cc1nnc(Cc3ccccc3)o1)C2 | 88.5 |
| CSCCN1CCC(NC(=O)c2cccc(C3CCCNC3)c2)CC1 (configuration not stated) | 50.8 |
| O=C([C@@H]1CN(Cc2nccs2)C[C@H]2OCC[C@H]21)N1CCOCC1 | 14 |
| COc1ccc(Oc2ncccc2F)cc1CN1CCCC1 | 74.8 |
| Cc1ccc2nc(C3CCN(CC(C)C)CC3)nc(O)c2c1 | -8.07 |
| CN1CC(=O)N(c2cccnc2)CC12CCN(C(=O)c1cccn1C)C2 (configuration not stated) | -46.8 |
| CC(NC(N)=O)C(=O)N(C)Cc1cccc(C(F)(F)F)c1 (configuration not stated) | 12 |

| SMILES | INHIBITION [%] |
| --- | --- |
| Cc1nc(C)n(CC(=O)N2CCc3ncc(Cl)cc3C2)n1 | 8.72 |
| O=c1ccc(-c2ccccc2F)nn1CN1CCCCCC1 | -22.9 |
| CN1CCN(Cc2cnc3n2CCN(C(=O)c2ccnnc2)C3)CC1 | 32.2 |
| CCOC(=O)[C@@H]1[C@@H](O)C(=O)N(C)C12CCN(C(=O)c1ccco1)CC2 | -3.5 |
| CCCc1nc(CN2CCCCC2Cn2cncn2)cs1 (configuration not stated) | 30.6 |
| O=C(CCN1CCC(c2cc3ccccc3[nH]2)CC1)N1CCOCC1 | 39.7 |
| NC(=O)[C@@H]1Cc2ccccc2N1C(=O)C1CC(c2ccccc2)=NO1 (some centres not stated) | -13.6 |
| Cc1ccc(C(=O)N2CCC[C@@H]2Cn2nnc3c(O)nc(C)nc32)cc1 | 23.4 |
| CCC(CO)NCc1ccc(-c2ccc(Cl)cc2)o1 (configuration not stated) | 17.7 |
| CCN1CCN(C(=O)c2ccc3c(c2)CCCN3)[C@H]2CS(=O)(=O)C[C@H]21 | 33.2 |
| COCCCC1(C(=O)O)CCCN(C(=O)c2ccc(C(C)C)[nH]c2=O)C1 (configuration not stated) | 30.4 |
| Cc1ccc(C(=O)NCCCN(C)S(C)(=O)=O)c(=O)[nH]1 | 40.4 |
| CC(=O)c1sc(Nc2ccc(Cl)cn2)nc1C | -9.27 |
| Cc1nc(C2CCCN(C(=O)CCCn3cccn3)C2)sc1C (configuration not stated) | -23.9 |
| CS(=O)(=O)NCC1CCCN(Cc2ccc(F)c3cccnc23)C1 (configuration not stated) | 18.5 |
| Cc1cc(C)n(CC2CN(Cc3nc(C)c(C)o3)CCO2)n1 (configuration not stated) | -47.6 |
| CC(C)c1cc(NC2CCN(C(=O)N3CCCC3)CC2)ncn1 | 74.7 |
| Cc1cnc(NC(=O)c2ccc(-n3ncc(C#N)c3N)cc2)s1 | 47.3 |
| Cc1ccc(CN[C@@H]2COC[C@H]2Cc2cc(C)no2)cc1 | -22.6 |
| Cc1ccc(CN(CCCn2ccnc2)Cc2c[nH]cn2)s1 | 41.5 |
| CCOC(=O)c1nc(CC(=O)Nc2ccc3cc[nH]c3c2)no1 | 3.19 |
| Cc1ccc([C@]2(O)CC[C@H]3CN(Cc4cccc(Cl)c4Cl)C[C@H]32)nc1 | 62 |
| CN(C)c1ccc(CC2CCN(c3cnccn3)CC2)nn1 | -18.8 |
| OC1(CNCCSCc2ccccc2)CCCNC1 (configuration not stated) | 55.4 |
| CC(C)C(=O)Nc1cccc(C(=O)Nc2ccccn2)c1 | 8.99 |
| Cc1cccc(Nc2nccnc2C2CCCN(CC(=O)N(C)C)C2)n1 (configuration not stated) | 36.7 |
